# Results taken from PubChem BioAssay.
# Assays:
# [1] = system: Human papillomavirus type 1a protein E7 (residues 44-93); test: small molecules binding HPV E7 44-93 – biochemical, small-molecule microarray, residues 44-93, 635 nm fluorescence, primary screen (AID 1108); conditions: fluorescence 635 nm, higher = more signal;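 further: E7 fragment applied at 1 µg/mL in TBST for 1 h at 4 C; score combines spot fluorescence with its signal to noise ratio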
# [2] = hepatitis C replication reporter changes, two-sided – Huh7 cells, luciferase reporter, HCV replication inhibitor project, primary screen (AID 1109); conditions: Huh7 HCV replicon luciferase reporter, 48 h; higher = more signal;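 further: huh7 hepatoma cells harbouring a luciferase neomycin HCV replicon reporter; luciferase luminescence as measure of HCV replicon replication; test concentration not given here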
# [3] = molecular target: Left-right determination factor 2 (Homo sapiens) (UniProt O00292); test: small molecules binding LEFTY2 protein – biochemical, small-molecule microarray, 635 nm fluorescence scan, primary screen (AID 1110); conditions: higher = more signal
# [4] = molecular target: Calmodulin-1 (Homo sapiens) (UniProt P0DP23); test: small molecules binding calmodulin-1 with EGTA – biochemical, small-molecule microarray, Cy5-labelled CALM1, profiling panel (AID 1111); conditions: Cy5-CALM1 binding fluorescence, higher = more signal;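 further: labelled calmodulin applied in Tris saline Tween buffer holding calcium plus EGTA and DTT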
# [5] = molecular target: Calmodulin-1 (Homo sapiens) (UniProt P0DP23); test: small molecules binding Ca-loaded calmodulin-1 – biochemical, small-molecule microarray, Cy5-labelled CALM1, plus calcium, artefact control for SMM control-protein annotation, profiling panel (AID 1112); conditions: Cy5-CALM1 binding fluorescence, higher = more signal;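 further: score merges spot fluorescence with signal to noise from triplicate slides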
# [6] = probe aWnt5a binding to arrayed compounds – biochemical, biotinylated probe, 635/667 nm fluorescence, primary screen (AID 1113); conditions: small-molecule microarray, higher = more signal;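 further: score merges 667 nm fluorescence intensity with signal-to-noise per printed feature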
# [7] = probe aShh binding to arrayed compounds – biochemical, biotinylated probe, 635/667 nm fluorescence, primary screen (AID 1114); conditions: small-molecule microarray, higher = more signal;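 further: probe is biotin-labelled aShh protein from a stem cell growth factor screen; measures binding of labelled protein to compounds printed on the slide; score merges feature fluorescence at 667 nm with signal-to-noise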
# [8] = probe aNog binding to arrayed compounds – biochemical, biotinylated probe, 635/667 nm fluorescence, primary screen (AID 1115); conditions: small-molecule microarray, higher = more signal;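 further: probe is biotinylated aNog protein used at 0.15 µg/mL for 1 h at 4 C; z-score combines 667 nm fluorescence of each spot with its signal to noise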
# [9] = molecular target: Torsin-1A-interacting protein 1 (Homo sapiens) (UniProt Q5JTV8); test: compound microarray binding of lysate hLAP1 – cell lysate, small-molecule microarray, COS7 lysate, 635/667 nm fluorescence, primary screen (AID 1116); conditions: 635 nm fluorescence, higher = more signal
# [10] = molecular target: Alpha-bungarotoxin (Bungarus multicinctus) (UniProt P60615); test: compounds binding labelled alpha-BTX control protein – biochemical, small-molecule microarray, Alexa647 label, 635/667 nm fluorescence, artefact control for SMM control protein annotation, profiling panel (AID 1117); conditions: alpha-BTX-A647 binding fluorescence, higher = more signal
# Chain of Alpha-bungarotoxin (Bungarus multicinctus) (P60615 whole entry, looked up): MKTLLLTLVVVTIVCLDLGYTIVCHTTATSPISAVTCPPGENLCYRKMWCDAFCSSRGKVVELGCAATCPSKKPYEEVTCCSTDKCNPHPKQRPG
# Chain of Left-right determination factor 2 (Homo sapiens) (O00292 whole entry, looked up): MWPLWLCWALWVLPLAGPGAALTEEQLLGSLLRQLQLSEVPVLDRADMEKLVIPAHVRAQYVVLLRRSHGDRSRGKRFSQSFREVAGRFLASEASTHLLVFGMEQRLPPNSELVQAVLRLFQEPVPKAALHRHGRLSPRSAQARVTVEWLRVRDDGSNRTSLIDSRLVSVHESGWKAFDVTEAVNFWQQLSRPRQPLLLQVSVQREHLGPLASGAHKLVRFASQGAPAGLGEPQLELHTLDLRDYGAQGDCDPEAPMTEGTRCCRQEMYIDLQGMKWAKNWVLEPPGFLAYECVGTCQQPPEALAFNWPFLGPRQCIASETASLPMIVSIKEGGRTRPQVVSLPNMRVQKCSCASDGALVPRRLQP
# Chain of Torsin-1A-interacting protein 1 (Homo sapiens) (Q5JTV8 whole entry, looked up): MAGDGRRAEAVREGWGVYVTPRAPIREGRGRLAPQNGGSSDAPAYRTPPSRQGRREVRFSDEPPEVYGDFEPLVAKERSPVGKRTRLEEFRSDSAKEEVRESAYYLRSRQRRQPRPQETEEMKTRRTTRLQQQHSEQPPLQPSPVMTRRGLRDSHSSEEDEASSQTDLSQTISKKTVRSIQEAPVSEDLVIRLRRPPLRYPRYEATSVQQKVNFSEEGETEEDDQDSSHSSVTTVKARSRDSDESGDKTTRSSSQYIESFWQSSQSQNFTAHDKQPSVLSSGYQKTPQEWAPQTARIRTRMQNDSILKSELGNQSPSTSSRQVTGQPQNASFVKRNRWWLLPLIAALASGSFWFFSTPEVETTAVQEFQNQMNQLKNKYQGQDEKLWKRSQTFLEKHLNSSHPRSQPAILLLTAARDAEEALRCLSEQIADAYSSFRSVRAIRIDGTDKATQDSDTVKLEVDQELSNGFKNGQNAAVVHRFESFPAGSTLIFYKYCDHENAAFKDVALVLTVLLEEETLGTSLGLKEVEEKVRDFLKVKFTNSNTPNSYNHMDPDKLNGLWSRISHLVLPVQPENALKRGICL
Structure (SMILES),composite z-score [1],z-score [2],composite z-score [3],composite z-score [4],composite z-score [5],composite z-score [6],composite z-score [7],composite z-score [8],composite z-score [9],composite z-score [10]
CC1CC/C=C\[C@H]2OC34C=CCN(C(C)C)C(=O)[C@H]3N(CCO)C(=O)[C@@H]4C2C(=O)O1 (stereo not given in full),-0.21,-0.566,-1.6,-0.377,0.0947,-0.202,0.0062,-0.0926,-0.241,-1.22
COC(=O)[C@@]1(Cc2ccc(F)cc2)[C@H]2c3cc(C(=O)N4CCCC4)n(CCc4c[nH]c5ccccc45)c3C[C@H]2CN1C(=O)c1ccccc1,1.42,-1.52,0.304,1.45,1.31,0.0718,0.582,2.08,1.63,1.89
O=C1O[C@@H](c2ccccc2)[C@@H](c2ccccc2)N2[C@@H](c3ccc(OCCO)cc3)[C@]3(C(=O)Nc4ccc(C#CC5=CCCCC5)cc43)[C@@H](C(=O)NC[C@H](O)c3ccccc3)[C@H]12,0.97,-2.54,0.665,1.25,0.7,-0.042,-0.398,1.74,1.12,0.608
CC(=O)NCCCC[C@@H]1NC(=O)[C@@H]2C[C@H](C(=O)NCCCCCN)[C@H](c3cccc(OCCO)c3)N2C1=O,0.794,-0.0844,0.736,1.09,0.634,0.0546,0.663,0.489,1.03,1.16
CCOC(=O)C1=CC[C@@H](c2ccccc2)N(S(=O)(=O)c2ccc(C)cc2)[C@H]1c1ccccc1,1.1,-0.667,0.0056,0.578,0.626,0.0037,-0.138,-0.0496,0.46,0.995
COc1ccc(C(=O)Nc2ccc(CN3C(=O)[C@]4(O[C@H](CC(=O)N5Cc6ccccc6C[C@H]5CO)[C@@H]([Si](C)(C)c5ccc(OC)cc5)[C@@H]4C)c4ccccc43)cc2)cc1,1.33,-3.58,0.575,0.301,-0.376,-0.128,-0.232,-0.31,0.795,1.31
Cc1ccc(F)cc1S(=O)(=O)N[C@@H]1CCN(Cc2ccc(Br)cc2)C1,-1.51,-1.5,0.681,-1.03,-0.806,-0.126,-0.214,-0.252,0.418,0.322
COCCOC(=O)N1C(=O)[C@@]2(c3ccccc31)[C@H](C(=O)NC[C@H](O)c1ccccc1)[C@H]1C(=O)O[C@H](c3ccccc3)[C@H](c3ccccc3)N1[C@@H]2c1ccc(O)cc1,1.44,-0.986,0.768,0.573,-0.522,-0.0072,0.209,0.39,1.21,1.78
O=C1C2C=CC(C(O)C3CC=CCC3)N(Nc3ccccc3)C2C(=O)N1c1ccccc1 (stereo not given),1.44,-0.463,0.0066,1.08,-0.0425,-0.098,0.128,0.821,0.946,1.78
